Compound activity (PubChem)
Shown is part of a subset that was picked to be rich in hits.
ROS inducer: raises reactive oxygen species in U2OS cancer cells; U2OS ROS induction, H2DCF-DA fluorescence; ROS induction (% of piperlongumine), % at 10 µM; 46,000 tested, 2% active; in the data active = ROS induction above about 79%, passing the limit was not always enough;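 also: 0% = DMSO vehicle median and 100% = reference compound median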
* = called active by the depositor.

SMILES	ROS inducer
O=C1O[C@@H](c2ccccc2)[C@@H](c2ccccc2)N2[C@@H](c3ccc(OCCO)cc3)[C@]3(C(=O)Nc4ccccc43)[C@@H](C(=O)NC[C@H](O)c3ccccc3)[C@H]12	103.4*
C=CCN1Cc2ccccc2[C@H]2OC(c3ccc(OCCCO)cc3)=N[C@@]2(CC=C)C1=O	42.2
Cc1sc(NC(=O)c2ccccc2)c(C(=O)N2CCCCC2)c1C	67.9
NC(=O)NCC#Cc1ccc2c(c1)[C@]1(C(=O)N2)[C@H](c2ccccc2OCCO)N2[C@H](c3ccccc3)[C@H](c3ccccc3)OC(=O)[C@H]2[C@@H]1C(=O)NC[C@H](O)c1ccccc1	6.2
C[C@@H]1CN([C@H](C)CO)C(=O)c2cccc(NC(=O)Nc3cccc4ccccc34)c2O[C@H]1CN(C)S(=O)(=O)c1ccccc1	1.0
Cc1ccc(S(=O)(=O)Nc2ccc3c(c2)C(=O)N([C@H](C)CO)C[C@H](C)[C@@H](CN(C)Cc2ccc(Oc4ccccc4)cc2)O3)cc1	29.0
C[C@H](CO)N1C[C@H](C)[C@H](CN(C)Cc2ccncc2)Oc2ccc(NS(=O)(=O)c3cccs3)cc2C1=O	-5.9
Cc1noc(C)c1S(=O)(=O)Nc1ccc2c(c1)C(=O)N([C@H](C)CO)C[C@@H](C)[C@@H](CN(C)S(=O)(=O)c1c(C)noc1C)O2	-15.4
c1ccc(-c2nc3ccc(Cc4ccc5nc(-c6ccccn6)c(-c6ccccn6)nc5c4)cc3nc2-c2ccccn2)nc1	-9.3
[N-]=[N+]=NCc1ccccc1C[C@]1(C(=O)NCC(O)CO)COC(c2ccc(OCCCO)cc2)=N1 (some centres undefined)	2.9
CCOC(=O)C1=CN(c2ccc(C)c(C)c2)C=C(C(=O)OCC)C1c1ccccc1F	95.9*
[N-]=[N+]=NCc1ccccc1C[C@@]1(C(=O)N2CCOCC2)N=C(c2ccc(OCCCO)cc2)O[C@@H]1c1ccccc1	53.3
COCCOC(=O)N1C(=O)[C@@]2(c3cc(C#Cc4ccc(OC)cc4)ccc31)[C@H](c1ccccc1OCCO)N1[C@H](c3ccccc3)[C@H](c3ccccc3)OC(=O)[C@H]1[C@@H]2C(=O)NC[C@H](O)c1ccccc1	21.8
Cc1cc(C(=O)Nc2cccc3c2O[C@H](CN(C)Cc2ccc(Oc4ccccc4)cc2)[C@@H](C)CN([C@@H](C)CO)C3=O)n(C)n1	123.6*
CCCN(C1=NC2CS(=O)(=O)CC2S1)c1ccccc1F (centres undefined)	-14.0
COc1ccc(NC(=O)Nc2cccc3c2O[C@@H](CN(C)Cc2ccccc2)[C@H](C)CN([C@@H](C)CO)C3=O)cc1	15.8
[N-]=[N+]=NCc1ccccc1C[C@@]1(C(=O)N2CCCCC2)N=C(c2ccc(OCCCO)cc2)O[C@@H]1c1ccccc1	53.1
Cc1ccc(OCC(O)Cn2c(C)nc3ccccc32)cc1 (centres undefined)	0.8
C[C@@H]1CN([C@H](C)CO)C(=O)c2cccc(NC(=O)Nc3cccc4ccccc34)c2O[C@H]1CN(C)S(=O)(=O)c1ccc(F)cc1	110.5*
[N-]=[N+]=NCc1ccccc1C[C@]1(C(=O)N2CCCCC2)N=C(c2ccc(OCCCO)cc2)O[C@H]1c1ccccc1	155.0*
O=C1C2C(C(=O)N1C1CCCCC1)C1C=CC2C12CC2 (centres undefined)	-9.8
COc1ccc([Si](C)(C)[C@H]2[C@H](CCn3cc([C@H](O)c4ccccc4)nn3)O[C@@]3(C(=O)N(Cc4ccc(N5CCC5=O)cc4)c4ccccc43)[C@@H]2C)cc1	17.0
CC(C)NC(=O)Nc1ccc2c(c1)CC(=O)N([C@H](C)CO)C[C@@H](C)[C@H](CN(C)CC1CC1)O2	0.0
COc1ccc(S(=O)(=O)Nc2ccc3c(c2)C(=O)N([C@@H](C)CO)C[C@@H](C)[C@@H](CN(C)Cc2ccc(-c4ccccc4)cc2)O3)cc1	20.9
Cc1ccc(S(=O)(=O)N(C)C[C@@H]2Oc3ccc(NC(=O)Cc4cn(C)c5ccccc45)cc3C(=O)N([C@H](C)CO)C[C@@H]2C)cc1	-3.6
O=c1cc(-c2ccccc2)oc2cc(O)cc(O)c12	6.1
COc1ccc(S(=O)(=O)Nc2ccc3c(c2)C(=O)N([C@H](C)CO)C[C@H](C)[C@H](CN(C)S(=O)(=O)c2ccc(Cl)cc2)OCCCC[C@@H](C)O3)cc1	91.5*
C[C@@H]1CN([C@@H](C)CO)C(=O)c2cccc(NC(=O)C3CC3)c2O[C@@H]1CN(C)Cc1ccc(Oc2ccccc2)cc1	10.7
